Assay results from PubChem BioAssay (NCI).
About 79,000 compounds went through this panel and 15% of them were active in at least one assay; those are over-represented in the sample as a whole. The source made the active and inactive calls. Rule as the data show it: active = growth inhibition above about 70%; inactive = the rest.

Assay: NCI Yeast Anticancer Drug Screen. Data for the cln2 rad14 strain (AID 165);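 also: 0% = growth equal to vehicle treated cultures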
Conditions: S. cerevisiae cln2 rad14 strain, at 5.0 µM (retest, dose inferred, filed as 0.5), active compounds read high
How it was run: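 Growth inhibition, relative to vehicle-treated controls, is the read-out. The test organism is a yeast strain with defined genetic alterations, cln2 rad14.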

| Structure (SMILES) | growth inhibition |
| --- | --- |
| CCCCCC(C1SC(=S)NC1=O)C1SC(=S)NC1=O (stereo not given) | -1% (inactive) |
| CC(C)C1=CC2=CC(=O)C3C(C)(C)CCCC3(C)C2=C(O)C1=O (stereo not given) | 24% (inactive) |
| CCOC(=O)C[n+]1c(C)sc2ccccc21 | -7% (inactive) |
| OCc1c(-c2cccc3ccccc23)sc(-c2cccc3ccccc23)c1CO | 63% (inactive) |
| CC1=C(C#N)C(=O)OC1(C)C(CC(=O)c1ccccc1)c1ccccc1 (stereo not given) | 3% (inactive) |
| O=c1oc2c3ccc4ccccc4c3n(CCCN3CCCCC3)c2c2ccccc12 | 27% (inactive) |
| Cc1cc(NC(=S)SCc2ccc(F)cc2)ccc1Br | 46% (inactive) |
| Cc1ccc(C2C(O)=C(c3ccccc3)Sc3ccc(C)cc32)cc1 (stereo not given) | -5% (inactive) |
| COC(=O)/C=C1/OC(c2ccccc2)=CC1=O | -2% (inactive) |
| COc1ccccc1NC(=O)CC(=O)N1N=C(c2ccccc2)C(N=Nc2ccc(Cl)cc2)C1=O (stereo not given) | 12% (inactive) |
| CC(=O)NC1=C(Nc2ccc(-c3ccc(NC4=C(NC(C)=O)C(=O)c5ccccc5C4=O)cc3)cc2)C(=O)c2ccccc2C1=O | 99% (active) |
| CCCCCCC(O)CCOC(C)=O (stereo not given) | 2% (inactive) |
| CCn1nc(-c2ccccc2)c2c1N(C)c1ccccc1-n1c(-c3ccccc3)nnc1-2 | 14% (inactive) |
| CC1(CCC(=O)O)c2ccc3ccccc3c2Oc2c1ccc1ccccc21 | 77% (active) |
| CCN1/C(=C\c2cc(C)nc(-c3ccccc3)[n+]2C)C=Cc2ccccc21 | 43% (inactive) |
| Cc1ccccc1N1C(=O)c2ccccc2C1=O | 6% (inactive) |
| O=C(Oc1ccccc1)C1CCCCC1C(=O)Oc1ccccc1 (stereo not given) | 10% (inactive) |
| Cc1cccc2c1C1c3c(C)cccc3C(O)CC1CC2O (stereo not given) | -18% (inactive) |
| CC(C)c1cc2c(cc1O)C(O)C1(O)CCCC(C)(C)[C@H]1CC2 (stereo not given in full) | -11% (inactive) |
| C/C=C/c1ccc(OCC(=O)O)c(OC)c1 | -3% (inactive) |

| Structure (SMILES) | growth inhibition |
| --- | --- |
| Nc1ccc(S(=O)(=O)NCc2nccs2)cc1 | -7% (inactive) |
| N#CC(NNC(=O)c1ccccc1O)c1c(O)ccc2ccccc12 (stereo not given) | 16% (inactive) |
| Oc1ccc(Cl)cc1Cc1cc(Cl)cc(Cc2cc(Cl)ccc2O)c1O | -12% (inactive) |
| O=C1CN(CCN2CCOCC2)CC(=O)N2Cc3ccccc3CN12 | 3% (inactive) |
| CC1CCC(SC2CC(=O)CCC2=O)CC1 (stereo not given) | 6% (inactive) |
| Clc1ccc(OCC2CO2)c(Cl)c1 (stereo not given) | 5% (inactive) |
| CN=C(N)N/N=C(\C)c1ccc2c(ccc3ccccc32)c1 | -3% (inactive) |
| Cc1cc(O)c(/C=N/c2nc(-c3cccc([N+](=O)[O-])c3)cs2)c(=O)o1 | 22% (inactive) |
| COc1cccc2c1OC(c1ccc(Cl)cc1)C([N+](=O)[O-])=C2 (stereo not given) | 86% (active) |
| COc1ccc(C(=O)C2C(=O)C(=O)OC2C2OC(=O)C(=O)C2C(=O)c2ccc(OC)cc2)cc1 (stereo not given) | -4% (inactive) |
| CCCCCCCCCCCCCCCCOc1ccc(S(=O)(=O)N/N=c2/sc3ccc(S(=O)(=O)O)cc3n2C)cc1C(=O)O | 16% (inactive) |
| O=C(Nc1ccc(F)cc1)N1CCCCC1 | 29% (inactive) |
| C[CH2][Sn]([CH2]C)([O]C(=O)c1cc(OC)c(OC)c(OC)c1)[O][Sn]([CH2]C)([CH2]C)[O]C(=O)c1cc(OC)c(OC)c(OC)c1 | 8% (inactive) |
| C/C(O)=C(/C=N/C(=S)Nc1ccc(S(N)(=O)=O)cc1)C(=O)Nc1ccccc1C | -14% (inactive) |
| CC(C)CC(N)C(=O)NNc1ccccc1 (stereo not given) | 19% (inactive) |
| CCC(C(c1ccc(Cl)cc1)c1ccc(Cl)c(Cl)c1)[N+](=O)[O-] (stereo not given) | 4% (inactive) |
| O=C(O)c1nc2cc(C(F)(F)F)ccc2nc1Nc1ccc(F)cc1 | 20% (inactive) |
| Nc1nc(-c2ccccn2)cc2cc(Cl)ccc12 | 88% (active) |
| CC1(c2ccccc2)NC(=O)N(CC(=O)N(c2ccccc2)c2ccccc2)C1=O (stereo not given) | 14% (inactive) |
| O/N=C(/Cc1ccccc1)c1ccc2c(c1)OCO2 | -6% (inactive) |
